Measurements as given in PubChem BioAssay (NCI).
The panel holds about 83,000 compounds, 20% with a hit somewhere; the sample as a whole holds those more often.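 Note: values are percent growth. 100 is the growth of untreated cells, values between 100 and 0 indicate rising inhibition; between -100 and 0 indicates cell death.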 Values without a mark were called inactive. Active and inactive are the calls of the source. How the source made its calls: active means growth percent below 10; inactive means the rest.

System: RPMI-8226 leukemia
Assay: NCI-60 one-dose screen, 48 h (100 = growth as untreated, 0 = no growth, -100 = all killed)
Conditions: 10 µM unless noted

Compound	growth
COc1c(B(O)O)cccc1-c1nc2ccc3[nH]ncc3c2c2c1C1CCC2C1 (centres undefined)	39.7%
O=C(Nc1ccc(Cl)cc1F)c1cc(F)ccc1O	-23% (active)
O=c1oc2ccc(I)cc2c(=O)n1-c1ccc(I)cc1F	-31.2% (active)
NCCNc1nc2ccc(F)cc2c2c(=O)c3cc(F)ccc3sc12	7.67% (active)
O=C(Nc1ccc(Br)cc1F)c1cc(F)ccc1O	-28.9% (active)
Cc1ccc(Nc2nc(N)c3ccccc3n2)cc1Cl	24%
O=C1c2cc(I)ccc2Oc2cc([N+](=O)[O-])ccc2N1c1ccc(Cl)cc1F	87.4%
CC1=C(C(=O)OCC2CCN(C(=O)OC(C)(C)C)CC2)[C@H](c2cccc(Br)c2)C2=C(CC(C)(C)CC2=O)N1	18.6%
O=C(c1ccccc1)N(C(=S)NCCc1ccc(Cl)cc1)c1ccc(Cl)cc1	62.5%
C#CCn1cc(C=C2C(=O)NC(=O)NC2=O)c2cc(Cl)ccc21	70.3%
O=c1oc2ccc(Br)cc2c(=O)n1-c1ccc(F)cc1F	-4.83% (active)
O=C(Nc1ccc(Br)cc1F)c1cc(I)ccc1O	-8.84% (active)
O=c1oc2ccc(Cl)cc2c(=O)n1-c1cc(C(F)(F)F)cc(C(F)(F)F)c1	-26% (active)
O=c1oc2ccc(Br)cc2c(=O)n1-c1ccc(I)cc1F	-28.3% (active)
O=c1oc2ccc(-c3ccc(F)cc3F)cc2c(=O)n1-c1cccc(C(F)(F)F)c1	-6.6% (active)
O=c1oc2ccc(F)cc2c(=O)n1-c1ccc(Br)cc1F	-22.3% (active)
O=c1oc2ccc(I)cc2c(=O)n1-c1ccc(Br)cc1F	-26.2% (active)
Cc1nc(Nc2ccccn2)sc1C(=O)/C=C/c1ccc(Cl)cc1	12%
Nc1cccc(Nc2cc(S(=O)(=O)O)c(N)c3c2C(=O)c2ccccc2C3=O)c1	110%
COc1ccc2sc(N(Cc3cccnc3)C(=O)c3ccc(C#N)cc3)nc2c1	64.4%

Compound	growth
COc1cccc(C2=NN3C(C2)c2ccccc2OC3c2ccc(/C=C3\SC(=O)NC3=O)cc2)c1 (centres undefined)	99.4%
O=C1c2cc(Br)ccc2Oc2cc([N+](=O)[O-])ccc2N1c1ccc(I)cc1F	104%
O=c1oc2ccc(Cl)cc2c(=O)n1-c1ccc(Cl)cc1F	-28.5% (active)
COc1ccc(C2C3=C(COC3=O)N(CCO)c3cc4c(cc32)OCCO4)cc1 (centres undefined)	99.9%
CC[C@]1(O)C[C@@H]2CN(CCc3c([nH]c4ccccc34)[C@@](C(=O)OC)(c3cc4c(cc3OC)N(C)[C@H]3[C@@](O)(C(=O)OC)[C@H](OC(=O)CCCBr)[C@]5(CC)C=CCN6CC[C@]43[C@@H]65)C2)C1	6.27% (active)
O=C1c2cc(Cl)ccc2Oc2cc([N+](=O)[O-])ccc2N1c1ccc(F)cc1F	87.6%
COc1ccccc1N1C(=N)S/C(=C\c2ccc(OCc3ccccc3F)cc2)C1=O	70.1%
CC[C@]1(O)C[C@@H]2CN(CCc3c([nH]c4ccccc34)[C@@](C(=O)OC)(c3cc4c(cc3OC)N(C)[C@H]3[C@@](O)(C(=O)OC)[C@H](OC(C)=O)[C@]5(CC)C=CCN6CC[C@]43[C@@H]65)C2)C1	11.3%
O=c1c2cc(F)ccc2sc2c(NCCCNCCO)nc3ccc(Cl)cc3c12	36%
COc1cc2cc3c(=O)n4c(cc5cc(OC)ncc54)c(=O)n3c2cn1	98%
Nc1ccc(-c2nn3c(CCC(=O)c4nc5ncccc5[nH]4)nnc3s2)c(O)c1	101%
O=c1oc2ccc(Br)cc2c(=O)n1-c1ccc(Cl)cc1F	-25.5% (active)
COc1ccc(/C=C2\NC(=O)NC2=O)cc1O	101%
CN(C)c1ccc(/C=C/c2ccnc3c(O)cccc23)cc1	1.91% (active)
O=C(c1ccccc1)N(C(=S)NCCc1ccc(Cl)cc1)c1ccccc1	-30.9% (active)
O=c1oc2ccc(Cl)cc2c(=O)n1-c1ccc(F)cc1F	-1.02% (active)
CC(C)C[C@H](C(=O)N[C@@H](C)C(N)=O)N1CC=CCN(O)S1(=O)=O	106% [5 µM]
O=C(Nc1ccc(Cl)cc1F)c1cc(I)ccc1O	3.96% (active)
O=C(CCc1nnc2sc(Cc3ccccc3Cl)nn12)c1nc2ncccc2[nH]1	103%
